Compound activity as filed in PubChem.
PolyA inhibitor: polyadenylation inhibitors in yeast reporter cells, primary screen, luminescence, S. cerevisiae | S. cerevisiae SKY197-pL101 polyadenylation reporter, beta-gal luminescence; efflux-impaired pdr1/pdr3 knockout yeast; score 100 = 6 SD above DMSO | activity score, % at 12 µM | 300,000 compounds, 0.02% hits | AID 1875, 2009;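 active = lowest replicate activity score at least 50, where 100 means six control SD above control mean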;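 also: yeast exposed to compound for 9 h at 30 °C; higher score means more reporter readthrough which indicates perturbed polyadenylation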
AHR activator: AHR activators, primary screen, cell-based, luminescence, luciferase reporter, human; activation, % at 5 µM; Aryl hydrocarbon receptor (Homo sapiens), P35869; 320,000 compounds, 2.5% hits; AHR-responsive luciferase reporter cells; in the data active = activation above about 47%;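 also: 0% = vehicle wells and 100% = reference agonist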
HIF act: HIF pathway transcriptional activators, primary screen, cell-based, U2OS HRE-luciferase, luminescence | 300,000 compounds, 0.32% hits | activation, % at 7.5 µM (by protocol) | U2OS HRE-luciferase reporter; normalized: DMSO 0%, desferrioxamine 100% | AID 1910, 2009;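 active = mean activation of at least 10% of the iron chelator positive control signal, with at least half of replicates also reaching 10%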
p-CIP stab down: p/CIP-EGFP fusion destabilizers, primary screen, fluorescence, F442A cells; decrease of EGFP signal, % at 10 µM; 290,000 compounds, 0.01% hits; AID 1984, 2009; Q05BA5; 16 h;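 active = EGFP signal decrease of at least 30% at 10 µM or well 3 SD below plate mean, unless failing retest; inactive = the rest, including hits failing retest or dose response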
Target sequence (Q05BA5 1-1403): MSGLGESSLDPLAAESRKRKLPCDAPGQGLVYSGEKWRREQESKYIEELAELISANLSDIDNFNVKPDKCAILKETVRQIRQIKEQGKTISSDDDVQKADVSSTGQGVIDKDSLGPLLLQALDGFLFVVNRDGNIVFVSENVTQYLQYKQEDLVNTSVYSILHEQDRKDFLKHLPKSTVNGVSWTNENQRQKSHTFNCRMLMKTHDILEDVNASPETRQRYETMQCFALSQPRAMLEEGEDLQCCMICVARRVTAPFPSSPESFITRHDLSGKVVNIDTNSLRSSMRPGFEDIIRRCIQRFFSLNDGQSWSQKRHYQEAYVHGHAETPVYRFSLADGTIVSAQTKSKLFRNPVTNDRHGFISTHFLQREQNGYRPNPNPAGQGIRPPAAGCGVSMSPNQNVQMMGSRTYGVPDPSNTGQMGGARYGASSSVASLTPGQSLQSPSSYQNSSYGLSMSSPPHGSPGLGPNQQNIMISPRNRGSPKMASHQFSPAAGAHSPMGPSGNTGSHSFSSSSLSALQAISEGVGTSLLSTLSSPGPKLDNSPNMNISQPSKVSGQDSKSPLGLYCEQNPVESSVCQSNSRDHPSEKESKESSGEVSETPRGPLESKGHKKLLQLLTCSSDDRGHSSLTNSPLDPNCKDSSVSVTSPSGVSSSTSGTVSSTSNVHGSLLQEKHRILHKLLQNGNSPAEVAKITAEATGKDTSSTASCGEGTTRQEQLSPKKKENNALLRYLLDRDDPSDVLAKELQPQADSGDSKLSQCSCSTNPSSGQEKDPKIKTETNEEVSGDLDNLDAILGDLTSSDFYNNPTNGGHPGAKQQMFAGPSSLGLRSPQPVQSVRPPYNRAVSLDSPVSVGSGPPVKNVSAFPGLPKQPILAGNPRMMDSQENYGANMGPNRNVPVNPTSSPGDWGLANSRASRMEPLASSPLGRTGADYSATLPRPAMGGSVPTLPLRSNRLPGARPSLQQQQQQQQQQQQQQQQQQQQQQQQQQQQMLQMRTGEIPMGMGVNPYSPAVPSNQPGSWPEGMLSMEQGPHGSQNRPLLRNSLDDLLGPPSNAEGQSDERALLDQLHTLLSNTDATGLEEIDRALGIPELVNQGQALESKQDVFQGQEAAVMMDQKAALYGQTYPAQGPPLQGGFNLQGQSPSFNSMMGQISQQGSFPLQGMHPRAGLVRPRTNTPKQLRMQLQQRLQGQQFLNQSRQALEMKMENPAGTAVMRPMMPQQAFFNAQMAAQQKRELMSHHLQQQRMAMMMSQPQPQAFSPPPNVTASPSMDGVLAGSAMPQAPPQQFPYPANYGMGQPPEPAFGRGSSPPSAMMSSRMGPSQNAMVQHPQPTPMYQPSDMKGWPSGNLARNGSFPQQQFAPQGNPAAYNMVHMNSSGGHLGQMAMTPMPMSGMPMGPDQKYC
Platelet DG rel: inhibitors of platelet dense granule secretion, primary screen, cell-based, MLPCN, human platelets. inhibition, %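 (compounds screened at 7.5 µM in platelet-rich plasma)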. human platelet-rich plasma, SFLLRN dense granule ATP release, luminescence. 300,000 compounds, 0.22% hits;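 active = mean replicate score, as percent of positive control, at or above 50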
* marks the source's active call; other numbers are inactive results. In the library only some 2.8% were active in any assay of this set; here they are far more common.

Screening CCn1c2ccc(F)cc2c2nc3ccccc3nc21 returned PolyA inhibitor -18, AHR activator 59*, HIF act 0, p-CIP stab down 0 and Platelet DG rel -2.
Screening COC(=O)c1ccc(Oc2nc3c(c(=O)n(C)c(=O)n3C)n2CCC(C)C)cc1 returned PolyA inhibitor -7, AHR activator 0, HIF act 0, p-CIP stab down 6 and Platelet DG rel 13.
Screening Cc1ccc(-c2cn3cccnc3n2)cc1NC(=O)c1c(-c2ccccc2Cl)noc1C returned PolyA inhibitor -25, AHR activator 48*, HIF act 0, p-CIP stab down -16 and Platelet DG rel -4.
Cc1oc2ccc(OC(=O)N3CCOCC3)cc2c1C(=O)OC(C)C was read as PolyA inhibitor 29, AHR activator 47*, HIF act 0, p-CIP stab down -9 and Platelet DG rel 11.
CC(C)c1ccc(NC2CCCN(C(=O)c3cccc4nccnc34)C2)cc1 (centres undefined) was read as PolyA inhibitor 19, AHR activator 4, HIF act 0, p-CIP stab down -4 and Platelet DG rel -5.
Cc1c(OCC(=O)N(C)c2ccccc2)ccc2c3c(c(=O)oc12)CCC3 was read as PolyA inhibitor -13, AHR activator 5, HIF act 1, p-CIP stab down 2 and Platelet DG rel 6.
Screening CCOc1cccc(-c2c(C(=O)N/N=C/c3ccc(C)s3)nnn2-c2nonc2N)c1 returned PolyA inhibitor -5, AHR activator 5, HIF act 1, p-CIP stab down 9 and Platelet DG rel 65*.
Cc1ccc(-n2ncc3c2CCCC3NC(=O)CCc2cnccn2)cc1C (centres undefined) was read as PolyA inhibitor 4, AHR activator 2, HIF act 0, p-CIP stab down 4 and Platelet DG rel -3.
For Cc1nc2nc(SCC(=O)C(C)(C)C)[nH]c2cc1Br the results were PolyA inhibitor 21, AHR activator 47*, HIF act 0, p-CIP stab down 15 and Platelet DG rel 5.
For COc1cc(OC)c(C(=O)O/N=C(\N)c2ccccc2)cc1OC the results were PolyA inhibitor 14, AHR activator 78*, HIF act -12, p-CIP stab down -8 and Platelet DG rel 1.
For O=C1c2ccccc2C(=O)c2cc(NC(=O)C3CC3)ccc21 the results were PolyA inhibitor -37, AHR activator 168*, HIF act 2, p-CIP stab down 6 and Platelet DG rel 17.
For Cc1c(CC(=O)NCC(=O)O)c(=O)oc2cc3c(cc12)CCC(C)(C)O3 the results were PolyA inhibitor -7, AHR activator 4, HIF act -2, p-CIP stab down -3 and Platelet DG rel 5.
O=C(c1cccc(Cl)c1)N1CCN(Cc2ccncc2)CC1 was read as p-CIP stab down 29*.
`CC(=O)Nc1nc(-c2ccc(Cl)cc2)nc(C)c1C(C)=O` gave PolyA inhibitor -2, AHR activator 73*, HIF act 1, p-CIP stab down 6 and Platelet DG rel -4.
Screening CCn1c(COC(=O)CNC(=O)c2ccccc2F)nc2cc(S(=O)(=O)N(C)C)ccc21 returned PolyA inhibitor inconclusive, AHR activator -1, HIF act -1 and Platelet DG rel 1.
For CCOC(=O)CN(c1ccccn1)S(=O)(=O)c1ccc(OC)cc1 the results were PolyA inhibitor 14, AHR activator 8, HIF act 0, p-CIP stab down 6 and Platelet DG rel -4.
O=C(CC(C(=O)O)c1ccc(Cl)cc1)c1ccc(Br)cc1 (centres undefined) was read as PolyA inhibitor -14, AHR activator 1, HIF act -1, p-CIP stab down 4 and Platelet DG rel 0.
Screening O=C(Nn1c(-c2ccncc2)nc2ccccc2c1=O)c1ccc(Br)cc1 returned PolyA inhibitor 15, AHR activator 1, HIF act 0, p-CIP stab down 7 and Platelet DG rel 9.
COc1ccc(C)cc1NC(=O)C(OC(=O)Cn1cnc2c1c(=O)n(C)c(=O)n2C)c1ccccc1 (centres undefined) was read as PolyA inhibitor -7, AHR activator 53*, HIF act 0 and Platelet DG rel 3.
`CCCc1nn(C)c(C(=O)Nc2ccc(C(C)(C)C)cc2)c1Cl` gave PolyA inhibitor 17, AHR activator 22, p-CIP stab down -6 and Platelet DG rel -1.
